Data: PubChem BioAssay (Tox21)
Inconclusive results are not listed. Active and inactive are the calls of the source. Unless noted, calls follow the shape of the dose curve; as a rule, active = well fitted curve in the direction sought with a large enough effect in the repeat runs; inconclusive = weak or mixed curves; inactive = no such curve, though single readings can be large; an effect the other way counts as inactive or inconclusive.

What was measured:
[1] = molecular target: Estrogen receptor (Homo sapiens) (UniProt P03372); test: qHTS assay to identify small molecule antagonists of the estrogen receptor alpha (ER-alpha) signaling pathway using the BG1 cell line in the presence of 0.1 nM 17-beta-estradiol (AID 1259244); also: nearly all actives have a fitted effect of over 50% in size; also: potency is read from the fitted curve at half-maximal effect
Sequence of Estrogen receptor (Homo sapiens) (P03372 whole entry, looked up): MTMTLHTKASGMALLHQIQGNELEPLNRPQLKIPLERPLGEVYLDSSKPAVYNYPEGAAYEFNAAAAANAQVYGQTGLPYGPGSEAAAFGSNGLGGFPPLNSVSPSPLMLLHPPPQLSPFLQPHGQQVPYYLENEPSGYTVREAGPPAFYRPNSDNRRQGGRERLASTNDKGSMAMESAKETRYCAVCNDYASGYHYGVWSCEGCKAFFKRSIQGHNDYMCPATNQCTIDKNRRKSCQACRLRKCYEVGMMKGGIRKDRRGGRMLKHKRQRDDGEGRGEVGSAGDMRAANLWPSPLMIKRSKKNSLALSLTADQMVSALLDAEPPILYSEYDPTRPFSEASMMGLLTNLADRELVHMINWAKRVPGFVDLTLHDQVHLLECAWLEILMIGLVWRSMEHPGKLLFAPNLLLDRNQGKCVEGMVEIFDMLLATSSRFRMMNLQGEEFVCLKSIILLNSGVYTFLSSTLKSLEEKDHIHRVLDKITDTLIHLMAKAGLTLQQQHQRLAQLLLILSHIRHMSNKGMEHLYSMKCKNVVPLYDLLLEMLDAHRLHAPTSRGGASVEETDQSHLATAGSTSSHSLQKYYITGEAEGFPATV
Outline: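 VM7Luc4E2; 4xERE-luciferase; 0.1 nM E2 final; 22 h co-incubation, 37C; ONE-Glo luminescence after 30 min at room temperature.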

[2] = qHTS assay to identify small molecule HDAC inhibitors (AID 1259364); also: potency is read from the fitted curve at half-maximal effect;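 also: wild-type HCT-116 cells with endogenous class I/II HDAC activity; nearly all actives have a fitted effect of over 45% in size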
Outline: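 Relative class I and II HDAC activity is taken from the luminogenic signal in HCT-116 cells, with compound exposure 2 hr and reagent development 30 min at room temperature.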

[3] = qHTS assay to identify small molecule HDAC inhibitors - cell viability counter screen (AID 1259365); also: series mostly up to about 92 µM; nearly all actives have a fitted effect of over 50% in size
Outline: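 Wild-type HCT-116 cells, 1,500/well, cultured overnight, then compound-treated 2 h at 37 C. Viability measured as ATP luminescence with CellTiter-Glo after 30 min at room temperature.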

[4] = qHTS assay to identify small molecule agonists of the sonic hedgehog signaling (Shh) pathway - cell viability counter screen (AID 1259366); also: nearly all actives have a fitted effect of over 50% in size; also: potency is read from the fitted curve at half-maximal effect
Outline: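 NIH/3T3-derived Gli1-Luc reporter cells, 2,000 per well, received compound after 4 h and were treated about 23 h at 37C. Viability measured in the same wells by CellTiter-Fluor fluorescence after 1 h.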

[5] = qHTS assay to identify small molecule antagonists of the sonic hedgehog signaling (Shh) pathway - cell viability counter screen (AID 1259367); also: nearly all actives have a fitted effect of over 55% in size
Outline: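 Using CellTiter-Fluor, viability of Gli1-Luc reporter 3T3 cells is read by fluorescence in the wells used for the Shh luciferase assay. Treatment lasts 23 hr with conditioned medium, then reagent 1 hr at 37C.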

[6] = qHTS assay to identify small molecule agonists of the sonic hedgehog signaling (Shh) pathway (AID 1259368; calls by dose curve;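 also: NIH/3T3-derived 3T3Gli1-Luc cells carrying a stable Gli1-driven firefly luciferase reporter; series mostly up to about 92 µM; nearly all actives have a fitted effect of over 15% in size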)
Outline: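 Mouse fibroblast (NIH/3T3) reporter cells with stably integrated Gli1-Luc were treated 24 hr with compound; firefly luciferase luminescence served as the read-out.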

[7] = qHTS assay to identify small molecule agonists of the androgen receptor (AR) signaling pathway in the presence of an antagonist - cell viability counter screen (AID 1259379); also: nearly all actives have a fitted effect of over 25% in size; also: potency is read from the fitted curve at half-maximal effect
Outline: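 A CellTiter-Fluor read-out measured viability of MDA-kb2 reporter cells (MMTV promoter with AR and GR response elements). Treatment: nilutamide 3.0uM final with compounds at 15 concentrations, 16 hr, 37C, 0% CO2.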

[8] = qHTS assay to identify small molecule agonists of the estrogen receptor beta (ER-beta) signaling pathway - cell viability counter screen (AID 1259380); also: nearly all actives have a fitted effect of over 30% in size; also: potency is read from the fitted curve at half-maximal effect
Outline: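 Cells used were ER-beta-UAS-bla HEK293T in medium with 2% charcoal-stripped FBS. They were treated for 16 hr at 37C. Viability came from CellTiter-Glo luminescence.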

[9] = qHTS assay to identify small molecule antagonists of the estrogen receptor beta (ER-beta) signaling pathway - cell viability counter screen (AID 1259382); also: nearly all actives have a fitted effect of over 55% in size; also: potency is read from the fitted curve at half-maximal effect
Outline: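 Agonist-stimulated (1nM E2) ER-beta-UAS-bla HEK293T cells are incubated with library compounds for 16 hr at 37C. Cell viability is then assessed in the reporter-assay wells by adding CellTiter-Glo and reading luminescence after 30 min.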

[10] = molecular target: Estrogen receptor (Homo sapiens) (UniProt P03372); test: qHTS assay to identify small molecule agonists of the estrogen receptor alpha (ER-alpha) signaling pathway in the presence of an antagonist (AID 1259383; calls by dose curve; also: top concentration of the series differs between compounds; nearly all actives have a fitted effect of over 15% in size)
Outline: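 Using VM7Luc4E2 cells seeded 24hr before treatment, antagonist ICI-182,780 (10.0nM final) was added, followed by compounds at 15 concentrations. Plates incubated 22hr; ONE-Glo luminescence quantified reporter activity.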

[11] = qHTS assay to identify small molecule agonists or antagonists of the thyroid stimulating hormone receptor (TSHR) signaling pathway - wild type cell line counter screen (AID 1259384; calls by dose curve)
Outline: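 Counter screen in untransfected Hek293: compounds (15-point titration, triplicate) plus phosphodiesterase inhibitor Ro20-1724 added after 18 h plating; 30 min RT. Intracellular cAMP via competitive d2/cryptate immunoassay, 1 h incubation.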

[12] = molecular target: Thyrotropin receptor (Homo sapiens) (UniProt P16473); test: qHTS assay to identify small molecule antagonists of the thyroid stimulating hormone receptor (TSHR) signaling pathway (AID 1259385; calls by dose curve; also: nearly all actives have a fitted effect of over 20% in size; also: potency is read from the fitted curve at half-maximal effect)
Sequence of Thyrotropin receptor (Homo sapiens) (P16473 whole entry, looked up): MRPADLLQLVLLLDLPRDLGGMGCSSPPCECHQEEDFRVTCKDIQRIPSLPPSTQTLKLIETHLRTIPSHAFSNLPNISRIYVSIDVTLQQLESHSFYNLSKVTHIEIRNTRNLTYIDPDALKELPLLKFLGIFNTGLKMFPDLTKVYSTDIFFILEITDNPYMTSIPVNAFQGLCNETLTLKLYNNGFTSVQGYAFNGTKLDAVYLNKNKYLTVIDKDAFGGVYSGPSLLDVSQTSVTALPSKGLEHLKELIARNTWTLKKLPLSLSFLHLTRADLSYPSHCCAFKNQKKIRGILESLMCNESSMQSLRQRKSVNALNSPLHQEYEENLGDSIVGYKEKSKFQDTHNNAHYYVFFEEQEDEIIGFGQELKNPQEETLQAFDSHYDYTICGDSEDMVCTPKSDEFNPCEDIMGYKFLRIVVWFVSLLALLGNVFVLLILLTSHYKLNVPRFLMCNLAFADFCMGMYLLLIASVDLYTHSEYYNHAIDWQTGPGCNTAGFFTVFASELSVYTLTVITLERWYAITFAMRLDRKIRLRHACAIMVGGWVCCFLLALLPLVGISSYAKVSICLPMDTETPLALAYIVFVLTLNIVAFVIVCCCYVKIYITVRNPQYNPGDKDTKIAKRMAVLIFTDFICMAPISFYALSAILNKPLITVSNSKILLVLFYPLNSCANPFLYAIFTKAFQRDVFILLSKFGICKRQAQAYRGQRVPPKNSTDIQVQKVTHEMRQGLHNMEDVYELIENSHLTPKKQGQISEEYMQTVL
Outline: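 Antagonist mode: compound-treated TSHR-expressing HEK293 cells were stimulated with 1.5 ng/mL TSH (final) in presence of Ro20-1724 for 30 min at RT. HTRF cAMP detection after 1 h; each compound tested at 15 concentrations, triplicate.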

[13] = qHTS assay to identify small molecule agonists of the estrogen receptor alpha (ER-alpha) signaling pathway in the presence of an antagonist - cell viability counter screen (AID 1259386);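 also: cells exposed to compounds for 22 h at 37 °C before the viability read; nearly all actives have a fitted effect of over 30% in size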; also: potency is read from the fitted curve at half-maximal effect
Outline: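 ICI-182,780 at 10.0nM final accompanies the compound titration (15 concentrations, 22hr, 37C) on VM7Luc4E2 cells. The CellTiter-Fluor fluorescence readout runs in the same wells as the luciferase assay.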

[14] = molecular target: Progesterone receptor (Homo sapiens) (UniProt P06401); test: qHTS assay to identify small molecule agonists of the progesterone receptor (PR) signaling pathway (AID 1346784; calls by dose curve; also: nearly all actives have a fitted effect of over 30% in size)
Sequence of Progesterone receptor (Homo sapiens) (P06401 whole entry, looked up): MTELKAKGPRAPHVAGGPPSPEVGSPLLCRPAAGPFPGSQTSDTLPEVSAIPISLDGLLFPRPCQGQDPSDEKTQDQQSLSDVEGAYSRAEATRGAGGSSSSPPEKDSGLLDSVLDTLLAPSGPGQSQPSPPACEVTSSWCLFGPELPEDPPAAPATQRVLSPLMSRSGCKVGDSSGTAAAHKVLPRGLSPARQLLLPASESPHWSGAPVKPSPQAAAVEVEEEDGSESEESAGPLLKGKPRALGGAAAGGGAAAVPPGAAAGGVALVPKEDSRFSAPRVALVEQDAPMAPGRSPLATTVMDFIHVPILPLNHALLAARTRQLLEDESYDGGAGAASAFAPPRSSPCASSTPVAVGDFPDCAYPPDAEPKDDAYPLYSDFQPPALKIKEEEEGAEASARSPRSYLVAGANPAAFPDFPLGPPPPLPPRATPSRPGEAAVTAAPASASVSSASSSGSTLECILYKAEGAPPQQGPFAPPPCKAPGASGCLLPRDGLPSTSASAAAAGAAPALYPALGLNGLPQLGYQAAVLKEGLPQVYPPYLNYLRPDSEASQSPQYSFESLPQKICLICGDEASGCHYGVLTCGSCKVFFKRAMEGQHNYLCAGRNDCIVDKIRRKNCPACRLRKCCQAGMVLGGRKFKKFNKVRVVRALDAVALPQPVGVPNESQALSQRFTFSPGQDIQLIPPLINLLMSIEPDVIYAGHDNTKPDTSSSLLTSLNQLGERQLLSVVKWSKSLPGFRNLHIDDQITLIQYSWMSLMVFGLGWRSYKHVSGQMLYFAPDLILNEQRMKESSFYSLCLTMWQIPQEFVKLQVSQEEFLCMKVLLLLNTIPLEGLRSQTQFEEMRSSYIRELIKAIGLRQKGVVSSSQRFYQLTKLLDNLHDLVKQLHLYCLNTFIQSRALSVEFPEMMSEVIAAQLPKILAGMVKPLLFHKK
Outline: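 PR-UAS-bla HEK 293T cells (beta-lactamase reporter under UAS) in 2% charcoal-stripped FBS, dosed with 23 nL compound after 6 hr, incubated 16hr at 37C. LiveBLAzer B/G FRET substrate added, fluorescence read after 2 hours.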

[15] = qHTS assay to identify small molecule antagonists of the sonic hedgehog signaling (Shh) pathway (AID 1259369; calls by dose curve; also: nearly all actives have a fitted effect of over 45% in size; also: potency is read from the fitted curve at half-maximal effect)
Outline: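 Conditioned medium drives Shh signalling in 3T3Gli1-Luc cells; compounds in DMSO co-applied, 24hr at 37 C, then luciferase luminescence.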

[16] = molecular target: Androgen receptor (Homo sapiens) (UniProt P10275); test: qHTS assay to identify small molecule agonists of the androgen receptor (AR) signaling pathway in the presence of an antagonist (AID 1259381; calls by dose curve; also: nearly all actives have a fitted effect of over 15% in size; also: potency is read from the fitted curve at half-maximal effect)
Sequence of Androgen receptor (Homo sapiens) (P10275 whole entry, looked up): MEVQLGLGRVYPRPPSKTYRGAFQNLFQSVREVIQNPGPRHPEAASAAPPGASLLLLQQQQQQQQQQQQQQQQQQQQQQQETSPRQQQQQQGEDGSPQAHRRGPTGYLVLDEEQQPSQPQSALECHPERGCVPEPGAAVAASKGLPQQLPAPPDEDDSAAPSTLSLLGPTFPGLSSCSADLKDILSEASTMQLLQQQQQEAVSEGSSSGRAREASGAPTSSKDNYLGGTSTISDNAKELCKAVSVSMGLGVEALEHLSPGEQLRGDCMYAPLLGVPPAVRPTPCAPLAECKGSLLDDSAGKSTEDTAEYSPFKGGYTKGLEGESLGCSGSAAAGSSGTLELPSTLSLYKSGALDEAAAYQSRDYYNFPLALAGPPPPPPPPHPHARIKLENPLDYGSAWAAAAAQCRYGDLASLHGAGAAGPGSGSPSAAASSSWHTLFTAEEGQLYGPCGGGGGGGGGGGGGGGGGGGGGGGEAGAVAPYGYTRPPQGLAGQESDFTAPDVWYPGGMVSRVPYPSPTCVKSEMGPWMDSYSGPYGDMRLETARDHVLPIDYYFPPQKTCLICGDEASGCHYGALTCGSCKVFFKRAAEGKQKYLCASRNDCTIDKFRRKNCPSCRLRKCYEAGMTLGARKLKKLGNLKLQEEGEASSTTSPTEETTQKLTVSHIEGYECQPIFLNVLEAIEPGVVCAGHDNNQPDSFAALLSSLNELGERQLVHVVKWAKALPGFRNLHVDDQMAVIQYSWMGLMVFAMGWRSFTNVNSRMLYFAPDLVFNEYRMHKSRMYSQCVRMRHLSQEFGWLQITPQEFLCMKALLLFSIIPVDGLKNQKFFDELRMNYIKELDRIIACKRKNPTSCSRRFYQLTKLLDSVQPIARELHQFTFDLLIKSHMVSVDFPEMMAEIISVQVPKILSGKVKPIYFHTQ
Outline: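 Using human MDA-kb2 cells with an MMTV promoter–luciferase construct (AR and GR response elements), agonist activity is scored under 3.0uM nilutamide (final) co-treatment; 16hr incubation, 37C, luminescence readout via ONE-Glo.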

[17] = molecular target: Estrogen receptor beta (Homo sapiens) (UniProt Q92731); test: qHTS assay to identify small molecule antagonists of the estrogen receptor beta (ER-beta) signaling pathway (AID 1259378; active = well fitted inhibition curve with a large enough effect in the signal ratio in the repeat runs, not every such curve was filed as active; the % refers to the signal ratio; also: potency is read from the fitted curve at half-maximal effect)
Sequence of Estrogen receptor beta (Homo sapiens) (Q92731 whole entry, looked up): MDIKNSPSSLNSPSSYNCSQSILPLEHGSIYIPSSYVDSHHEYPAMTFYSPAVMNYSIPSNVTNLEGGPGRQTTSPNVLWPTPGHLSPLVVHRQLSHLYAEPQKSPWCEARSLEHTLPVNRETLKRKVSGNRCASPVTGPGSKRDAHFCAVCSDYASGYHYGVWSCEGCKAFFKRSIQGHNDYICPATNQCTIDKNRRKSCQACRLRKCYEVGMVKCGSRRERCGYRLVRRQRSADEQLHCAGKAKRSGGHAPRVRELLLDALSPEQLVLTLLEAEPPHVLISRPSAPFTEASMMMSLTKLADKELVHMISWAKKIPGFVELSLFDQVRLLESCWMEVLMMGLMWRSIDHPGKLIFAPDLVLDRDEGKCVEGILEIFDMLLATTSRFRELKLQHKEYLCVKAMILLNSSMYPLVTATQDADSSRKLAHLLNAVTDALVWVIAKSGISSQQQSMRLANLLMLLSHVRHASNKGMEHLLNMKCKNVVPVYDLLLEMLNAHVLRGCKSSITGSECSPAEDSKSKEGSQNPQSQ
Outline: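 Antagonist mode: compounds added to beta-lactamase reporter HEK293T ER-beta-UAS cells stimulated with E2 (1nM final), 16 hr at 37C. LiveBLAzer B/G FRET substrate, 2 hours room temperature, fluorescence read-out.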

[18] = molecular target: Estrogen receptor beta (Homo sapiens) (UniProt Q92731); test: qHTS assay to identify small molecule agonists of the estrogen receptor beta (ER-beta) signaling pathway (AID 1259377; active = well fitted activation curve with a large enough effect in the signal ratio in the repeat runs, not every such curve was filed as active; the % refers to the signal ratio)
Outline: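 ER-beta-UAS-bla HEK293T cells in medium with 2% charcoal-stripped FBS were exposed to compounds for 16 h at 37C. Beta-lactamase reporter activity was read as fluorescence after 2 h with LiveBLAzer B/G FRET substrate at room temperature.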

Measured: Potency

CC(COC(=O)c1ccccc1)OC(=O)c1ccccc1 (stereo not drawn)
not listed: [15] | [16] | [17] | [18]
inactive: all other assays above

CC(CN(C)C)CN1c2ccccc2CCc2ccccc21 (stereo not drawn)
active: [15] 2.37 µM | [8] 26.6 µM | [9] 23.7 µM | [12] 29.8 µM
not listed: [7] | [14] | [16] | [17] | [18]
inactive: all other assays above

C[C@]12CC[C@H]3C(=CCc4cc(O)ccc43)[C@@H]1CCC2=O
active: [15] 21.7 µM | [8] 27.3 µM | [16] 5.45 µM | [9] 30.6 µM
inactive: [1] | [2] | [3] | [6] | [11] | [13] | [14]

C=C[C@](C)(O)CC[C@@H]1[C@@]2(C)CCCC(C)(C)[C@@H]2CC[C@@]1(C)O
inactive: [2] | [3] | [6] | [10] | [11] | [12] | [13]
active: [1] 61.1 µM | [15] 61.1 µM | [17] 27.3 µM | [8] 48.6 µM | [9] 61.1 µM

O=C(c1ccccc1)c1cc(Cl)ccc1O
inactive: [1] | [2] | [3] | [5] | [6] | [7] | [10] | [13] | [14]

CC1=CCC(=O)O1
not listed: [4] | [16]
inactive: all other assays above

CS(C)(=O)=O
not listed: [4] | [11] | [16]
inactive: all other assays above

Cc1ccc(CCn2c3c(c4cc(Cl)ccc42)CN(C)CC3)cn1
active: [8] 26.6 µM | [9] 26.6 µM
not listed: [4] | [5] | [15] | [17] | [18]
inactive: all other assays above

CCCCCCCCCCOCC(O)CN (stereo not drawn)
active: [15] 11.9 µM | [8] 26.6 µM | [9] 26.6 µM
not listed: [4] | [7] | [14] | [17] | [18]
inactive: all other assays above

CCOC(/C=C(\C)CCC=C(C)C)OCC
not listed: [7] | [15] | [16] | [18]
inactive: all other assays above

CCO[Si](CCCSSSSCCC[Si](OCC)(OCC)OCC)(OCC)OCC
inactive: [1] | [2] | [3] | [5] | [6] | [15] | [10] | [13]
active: [8] 61.2 µM | [9] 54.5 µM

CCC(=O)OCCc1ccccc1
not listed: [4] | [5] | [11] | [15] | [16]
inactive: all other assays above

COc1ccc2sc(C(=O)Nc3nnn[nH]3)c(OC(C)C)c2c1
active: [1] 30.5 µM | [4] 27.2 µM | [15] 6.83 µM | [8] 6.83 µM
inactive: [2] | [3] | [6] | [18] | [10] | [11] | [12] | [14]

OCCN1CN(CCO)CN(CCO)C1
not listed: [15] | [17] | [18]
inactive: all other assays above

O=C(Nc1ccc(Cl)c(Cl)c1)c1cc(Cl)cc(Cl)c1O
inactive: [3] | [6] | [10]
active: [1] 3.44 µM | [2] 1.22 µM | [15] 3.86 µM | [7] 6.86 µM | [8] 21.7 µM | [9] 19.3 µM | [13] 7.7 µM

Cc1ccc2ccc3cccc4ccc1c2c34
active: [8] 24.3 µM
not listed: [3] | [11] | [14] | [16]
inactive: all other assays above

CC(C)=CCCC(C)CCOC(=O)C(C)C (stereo not drawn)
not listed: [3] | [16]
inactive: all other assays above

CN(C)CCCN1c2ccccc2Sc2ccc(C(F)(F)F)cc21
inactive: [1] | [2] | [3] | [6] | [10] | [11] | [13] | [14]
active: [15] 29.8 µM | [8] 18.8 µM | [9] 18.8 µM | [12] 29.8 µM

CC(C)=CC1CC(C)CCO1 (stereo not drawn)
not listed: [4] | [14] | [16]
inactive: all other assays above

C/C=C/C(=O)C1=C(C)CCCC1(C)C
not listed: [7] | [15]
inactive: all other assays above

NCCCCCCNCCCCCCN
inactive: [1] | [2] | [3] | [6] | [7] | [8] | [9] | [10] | [13] | [14]

CCCC(CC)CCCCCCCN (stereo not drawn)
active: [7] 62.6 µM
not listed: [8] | [15] | [16] | [17] | [18]
inactive: all other assays above

CCCCCCCC/C=C\CCCCCCCC(=O)N(C)CC(=O)O
active: [8] 54.5 µM | [9] 61.1 µM
not listed: [7] | [14] | [16] | [17] | [18]
inactive: all other assays above

CCN(CC)c1cccc(C)c1
not listed: [4] | [7] | [16] | [17] | [18]
inactive: all other assays above

CCc1cccc(C)c1
not listed: [7] | [16] | [17] | [18]
inactive: all other assays above

COc1cccc(CCc2ccccc2OCC(CN(C)C)OC(=O)CCC(=O)O)c1 (stereo not drawn)
active: [15] 16.8 µM | [8] 23.7 µM | [9] 21.1 µM
not listed: [4] | [16] | [17] | [18]
inactive: all other assays above

CCCCN(CCCC)CCC(O)c1cc2c(Cl)cc(Cl)cc2c2cc(C(F)(F)F)ccc12 (stereo not drawn)
active: [8] 7.5 µM
not listed: [7] | [9] | [15] | [16] | [17]
inactive: all other assays above
